Fewer than 10 of roughly 52,000 compounds were called active. The list is a sample of the results. Unmarked numbers belong to inactive results.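 How the source made its calls: active means IC50 under 40 µM in the dose-response test; inactive means IC50 of 40 µM or more, or never dose-tested.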
What follows are compounds tested against Tyrosine-protein phosphatase non-receptor type 22 (Homo sapiens) (UniProt Q9Y2R2) (assay: LYP phosphatase inhibitors, primary screen, biochemical, DiFMUP fluorescence, recombinant catalytic domain, 10 µM (AID 606)). Conditions: at 10 µM, hits give high values.
Tyrosine-protein phosphatase non-receptor type 22 (Homo sapiens), sequence (Q9Y2R2 whole entry, looked up, the tested form may be a part): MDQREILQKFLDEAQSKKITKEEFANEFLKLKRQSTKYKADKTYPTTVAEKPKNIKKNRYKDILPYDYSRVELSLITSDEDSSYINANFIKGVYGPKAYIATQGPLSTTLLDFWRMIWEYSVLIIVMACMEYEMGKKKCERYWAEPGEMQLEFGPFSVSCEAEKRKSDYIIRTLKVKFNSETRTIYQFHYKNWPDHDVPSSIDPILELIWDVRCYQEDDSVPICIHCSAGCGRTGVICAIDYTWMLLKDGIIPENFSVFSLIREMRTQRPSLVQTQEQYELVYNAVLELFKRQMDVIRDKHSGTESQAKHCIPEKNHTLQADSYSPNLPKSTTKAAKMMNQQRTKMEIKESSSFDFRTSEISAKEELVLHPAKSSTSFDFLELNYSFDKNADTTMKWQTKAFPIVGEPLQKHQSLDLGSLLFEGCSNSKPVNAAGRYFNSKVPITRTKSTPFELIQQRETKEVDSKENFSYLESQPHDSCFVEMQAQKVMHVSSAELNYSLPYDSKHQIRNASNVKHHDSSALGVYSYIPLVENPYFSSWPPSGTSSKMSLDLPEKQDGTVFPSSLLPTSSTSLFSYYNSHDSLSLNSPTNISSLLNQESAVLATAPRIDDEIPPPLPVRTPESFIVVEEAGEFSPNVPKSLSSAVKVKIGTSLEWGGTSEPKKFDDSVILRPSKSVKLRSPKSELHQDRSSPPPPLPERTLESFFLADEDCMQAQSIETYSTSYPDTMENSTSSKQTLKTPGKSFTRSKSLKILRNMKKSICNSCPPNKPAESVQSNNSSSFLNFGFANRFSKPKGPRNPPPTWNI
For `COc1ccc(C(=O)N2CCN(c3ccc(C)cc3)CC2)cc1OC`, the inhibition was -3.18%.
For `CCNC(=O)CC1C(=O)N(c2ccccc2)C(=O)N1CCC(C)C` (configuration not stated), the inhibition was 5.24%.
`COc1ccccc1-n1c(CNC(=O)c2ccco2)nnc1SCC(=O)Nc1nccs1` gave an inhibition of 3.45%.
`CCOC(=O)Cn1c(=N)n(Cc2ccccc2)c2ccccc21` showed an inhibition of -0.97%.
`Cn1c(CN2CCOCC2)nc2cc(NC(=O)c3ccccc3Cl)ccc21` showed an inhibition of 10.7%.
`Cc1cc(C)n2nc(C(=O)Nc3ccccc3N3CCOCC3)nc2n1` gave an inhibition of 15.1%.
With `CCCn1c(N)c(C(=O)CN2CCN(S(=O)(=O)c3cccs3)CC2)c(=O)[nH]c1=O` the inhibition was -0.47%.
For `CCCN(c1ccc(OCC)cc1)c1ncnc2nc[nH]c12`, the inhibition was 16.1%.
Compound `CC1(C)Cc2c(sc(NC(=O)c3ccco3)c2C#N)CO1` has an inhibition of 4.29%.
`CC(=O)c1ccc(OCCCC(=O)n2nnc3ccccc32)cc1` showed an inhibition of 14.1%.
With `Cc1cc(C(F)(F)F)nc(SCC(=O)Nc2ccccc2)n1` the inhibition was 0.2%.
For `C=CCSc1nc(C)c(CC(=O)OCCCC)c(=O)[nH]1`, the inhibition was 2.59%.
`CCOC(=O)c1oc2c(CN3CCCCC3C)c(O)ccc2c(=O)c1-c1ccc(OC)c(OC)c1` (configuration not stated) was tested, and the inhibition was 15.8%.
`CC(=O)NC(c1ccccc1)c1nc2ccccc2[nH]1` (configuration not stated) was tested, and the inhibition was -1.04%.
`CCCn1c(NCc2ccco2)nc2ccccc21` gave an inhibition of 11.7%.
Compound `COc1ccc(CCNc2cc(=O)[nH]c(N)n2)cc1` has an inhibition of 16.4%.
`COC(=O)c1ccc(CSc2nc3scc(-c4cccs4)c3c(=O)[nH]2)o1` gave an inhibition of 3.74%.
For `COc1ccc(NC2CCN(C3CC(=O)N(c4ccc(F)c(Cl)c4)C3=O)CC2)cc1` (configuration not stated), the inhibition was 4.79%.
In the case of `COc1ccc(CC(=O)N2CCN=C2SC)cc1`, the inhibition is reported as 7.94%.
In the case of `O=S(=O)(Nc1ccc2c(c1)oc1ccccc12)N1CCCC1`, the inhibition is reported as -2.32%.
`Cc1ccc(S(=O)(=O)/N=C(/Nc2nc(C)cc(C)n2)N2CCOCC2)cc1` showed an inhibition of 2.14%.
`Cc1nnc(NCc2ccco2)c2ccccc12` showed an inhibition of 5.7%.
